# Assay outcomes deposited in PubChem BioAssay by National Center for Advancing Translational Sciences (NCATS).
# Shown are actives, neighbours in structure and some others; about 7.5% of the full set was active somewhere.
# NPC1 promoter act = qHTS Assay for NPC1 Promoter Activators | Huh7 NPC1 promoter luciferase reporter, 24 h | Potency, µM (doses to about 9.22 µM), without a hit: top-dose activation, hits mostly activators | 320,000 tested, 2.4% active | AID 485313, 2010; also: % of control where 0% means no effect; nearly all actives have a fitted effect of over 60% in size
#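 Luciferase expression driven by the NPC1 promoter was measured in stably transfected Huh7 cells after a 24 h compound incubation, using a luciferase reagent and a luminescence read.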
# ELG1 genotoxic = qHTS screen for small molecules that induce genotoxicity in human embryonic kidney (HEK293T) cells expressing luciferase-tagged ELG1 | HEK293T ELG1-luciferase reporter, luminescence, 16 h | 330,000 tested, 1.3% active | Potency, µM (highest dose often 46 µM), for inactives: top-dose activity change, positive = activation, usual class: activators; also: % of control where 0% means no effect; nearly all actives have a fitted effect of over 60% in size
#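 Reporter readout depends on ELG1 protein level, which increases with genetic stress. After 16 hr compound exposure at 37 °C, luciferase activity was quantified using ONE-Glo.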
# SMN2 splice enh = qHTS Assay for Enhancers of SMN2 Splice Variant Expression; HEK293 SMN2-luciferase splicing reporter, luminescence, 30-36 h; Potency, µM (highest dose often 46.1 µM), for inactives: at the top dose activity change, positive = activation, actives largely listed as activators; 210,000 tested, 2.8% active; AID 1458, 2008; also: % of control where 0% means no effect; nearly all actives have a fitted effect of over 55% in size
#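 HEK293 cells carry an SMN2 minigene-luciferase reporter in which exon 7 inclusion puts luciferase in frame. Cells were seeded at 2000 cells/well, attached for 10-12 hours, then exposed to compounds for 30-36 hours at 37C before ONE-Glo luminescence.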
# FLuc counter = qHTS profiling assay for firefly luciferase inhibitor/activator using purifed enzyme and Km concentrations of substrates (counterscreen for miR-21 project). Luciferin 4-monooxygenase (Photinus pyralis), P08659. purified FLuc, Km substrates, luminescence inhibition. Potency, µM (highest dose often 57.5 µM), for inactives: top-dose activity change, negative = inhibition, hits mostly inhibitors. 360,000 tested, 6.9% active. AID 588342, 2011;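 also: plate controls were vehicle for no effect and reference inhibitor for full effect; nearly all actives have a fitted effect of over 55% in size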
# Target sequence (P08659 whole entry, looked up): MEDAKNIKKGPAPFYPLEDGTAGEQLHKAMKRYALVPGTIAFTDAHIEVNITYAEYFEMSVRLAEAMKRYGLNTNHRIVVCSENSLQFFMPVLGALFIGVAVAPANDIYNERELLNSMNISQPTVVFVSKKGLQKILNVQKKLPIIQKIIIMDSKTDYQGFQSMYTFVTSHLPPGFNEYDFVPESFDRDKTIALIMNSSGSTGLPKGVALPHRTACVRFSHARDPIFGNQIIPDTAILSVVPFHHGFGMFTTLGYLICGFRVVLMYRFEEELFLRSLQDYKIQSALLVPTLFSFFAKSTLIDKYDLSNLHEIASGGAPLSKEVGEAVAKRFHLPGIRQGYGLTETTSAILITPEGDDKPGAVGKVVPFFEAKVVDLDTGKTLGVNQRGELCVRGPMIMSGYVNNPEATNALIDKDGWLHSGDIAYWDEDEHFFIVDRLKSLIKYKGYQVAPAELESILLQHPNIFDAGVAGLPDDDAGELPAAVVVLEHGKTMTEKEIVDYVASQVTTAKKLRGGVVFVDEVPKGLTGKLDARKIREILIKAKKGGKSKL
#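 Purified P. pyralis luciferase, 10 nM final, with Km-level 10 uM D-luciferin and 10 uM ATP in 50 mM Tris acetate pH 7.5, 10 mM Mg acetate, 0.01% Tween-20, 0.05% BSA; 6-point qHTS titration about 60 µM downward; luminescence read.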
# Luc counter = Counterscreen for Luciferase (Kinase-Glo TM) Inhibition. Kinase-Glo luciferase, ATP luminescence, 8 min. Potency, µM (series often up to 38.3 µM), for inactives: at the highest dose activity change, negative = inhibition, usual class: inhibitors. 200,000 tested, 0.28% active. Luciferin 4-monooxygenase (Photuris pensylvanica), Q27757; also: % is scaled to controls: 0 for no effect and ±100 for the full control effect; nearly all actives have a fitted effect of over 60% in size
#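 Inhibition of Kinase-Glo luciferase light generation was assessed at 10 uM ATP in pH 7.2 imidazole buffer, with luminescence measured after eight minutes at ambient temperature.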
# Rab9 prom act = qHTS Assay for Rab9 Promoter Activators; Huh7 Rab9 promoter-luciferase reporter, luminescence, 24 h; Potency, µM (series often up to 9.22 µM), without a hit: at the highest dose activation, negative = inhibition, usual class: activators; 320,000 tested, 2.8% active; AID 485297, 2010; also: % of control where 0% means no effect; nearly all actives have a fitted effect of over 60% in size
#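 Cell-based reporter: Huh7 stable for Rab9 promoter-driven luciferase, plated in reduced-serum medium with 10% FBS at 1500 cells/well, compound-treated 24 h at 37 °C, luminescence read after 10 min reagent.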
# Active calls of the source: *; ? = inconclusive; · = not tested or not shown; [ ] = dose if it differs, or a comment. Calls follow the shape of the dose curve; as a rule, active = well fitted curve in the direction sought with a large enough effect; inconclusive = small, poorly fitted or top-dose-only effect, or another doubt; inactive = no such curve, though single readings can be large; an effect the other way counts as inactive or inconclusive. Potency is read from the fitted curve at half-maximal effect.
SMILES,NPC1 promoter act,ELG1 genotoxic,SMN2 splice enh,FLuc counter,Luc counter,Rab9 prom act
CCCOc1ccc(-c2cc(C(F)(F)F)c(C#N)c(SCCC(=O)O)n2)cc1,·,·,1%,?,·,·
O=C(CSc1nnc(CNC(=O)c2ccccc2)o1)Nc1ccc2c(c1)OCCO2,6%,4%,·,?,·,6%
CC(=O)Nc1ccc(-c2csc(NCc3ccccc3)n2)cc1,22%,?,17%,19µM*,6%,?
CCC(=O)Nc1nc(-c2ccccc2)ns1,4µM*,14%,11µM*,15µM*,3%,2µM*
CC(C)Oc1ccc(/C(O)=C2/C(=O)C(=O)N(CCN(C)C)C2c2ccco2)cc1 (stereo not given),25%,?,28%,21µM*,2%,?
CCOc1ccc(N=Cc2c(O)c3ccccc3oc2=O)cc1,-1%,9%,-6%,0.85µM*,?,-1%
C/C(=N/Nc1ccccc1[N+](=O)[O-])c1ccc(C)c([N+](=O)[O-])c1,3.2µM*,9%,·,-1%,·,?
COCOc1cc(OC)ccc1C(=O)/C=C/c1ccc2c(c1)OCO2,·,·,12%,·,-6%,·
CCN(CCN(C)C)C(=O)Cn1ncc2c([nH]c3ccc(C)cc32)c1=O,·,·,·,-2%,·,·
O=C(OCc1nnc(-c2ccccc2)o1)c1ccco1,5%,5%,-11%,24µM*,-23%,1%
CCCCCCn1c(/C=C/c2ccccc2)nc2ccccc21,·,·,-82%,3µM*,·,·
CCCN(CCC)CCNC(=O)c1cc(Sc2ccc(Cl)cc2)nc2ccccc12,·,·,·,-2%,·,·
COc1cc(-c2nc(Cn3nnc(C(=O)Nc4ccc(C)cc4C)c3C)c(C)o2)cc(OC)c1OC,·,·,-7%,-1%,·,·
CCOC(=O)N/N=C/c1ccc(N(CC)CC)cc1O,-11%,?,?,24µM*,-1%,-2%
Cc1cc(C)n(C(=O)CNC(=O)c2ccc(Cl)cc2Cl)n1,2%,2%,·,6.7µM*,·,1%
CCOC(=O)c1c(S(=O)(=O)NCC(=O)Nc2ccc(C)c(N(C)C)c2)c(C)n(C)c1C,·,·,·,-7%,·,·
Cc1ccccc1Cn1c(CN2CCC(C(=O)NCCN(C)C)CC2)cc2ccccc21,·,·,·,1%,·,·
O=C(Nc1nnc(-c2ccc(F)cc2)s1)c1ccco1,2.8µM*,?,·,2.7µM*,·,3.2µM*
O=C(O)c1cc(Sc2ccc(Br)cc2)nc2ccccc12,-3%,-1%,-5%,?,1%,-7%
COc1ccc(CCNC(=O)c2cnc3sc(N4CCOCC4)nn3c2=O)cc1OC,·,·,·,1%,·,·
COc1cccc(C(=O)OCC(=O)c2c[nH]c3ccccc23)c1O,13%,?,25%,19µM*,-3%,17%
O=C(N/N=C/c1cccc(Oc2ccccc2)c1)c1ccccc1F,-5%,?,·,17µM*,·,21%
COc1ccc(NC2=CC(=O)N(C)C2=O)cc1,?,?,11µM*,?,1%,?
CSc1ncccc1C(=O)OCc1ccc(COC(=O)c2cccnc2SC)cc1,-2%,6%,-10%,5%,-1%,1%
COC(=O)c1cc2sccc2n1Cc1c(C)cc(C)cc1C,·,·,8%,7%,·,·
SMILES,NPC1 promoter act,ELG1 genotoxic,SMN2 splice enh,FLuc counter,Luc counter,Rab9 prom act
O=C(OCCc1ccccc1)c1cc(O)c(O)c(O)c1,-2%,?,·,24µM*,·,16%
O=C(Nc1cccc(-c2nc3ccccc3[nH]2)c1)c1c(F)cccc1F,·,·,10%,12µM*,·,·
OC(COc1ccccc1)CN1CCOCC1 (stereo not given),-6%,1%,14%,12%,3%,7%
COc1ccc(/C=N/NC(=O)c2sc3nc(C)cc(C)c3c2N)cc1,2%,3%,·,9.5µM*,·,2%
CSc1ccccc1OCc1cc(C(=O)NC(C)Cc2cccc(C)n2)no1 (stereo not given),?,-10%,·,19µM*,·,?
COc1ccccc1C(=O)Nc1cccc(C(=O)c2ccccc2)c1,-2%,2%,·,17µM*,·,1%
CCc1ccc(NC(=O)c2cnc3n(c2=O)CCS3)cc1,29%,9.2µM*,26%,9.5µM*,-3%,4µM*
c1ccc2c(c1)oc1c(NCCN3CCOCC3)ncnc12,14%,7%,-4%,-12%,1%,4%
COc1cc(CNCc2c(C(=O)O)c(C)n(Cc3cccc(Cl)c3)c2C)cc(OC)c1OC,·,·,-2%,-4%,·,·
CC(C)c1ccc(NC(=S)NNC(=O)c2cccs2)cc1,?,?,?,21µM*,-2%,?
COc1ccccc1OCCSc1nnnn1-c1ccc(C)cc1,15%,?,?,17µM*,3%,-5%
CCCCn1c(=O)c2oc3ccccc3c2n(Cc2ccc(C)cc2)c1=O,·,·,·,3%,·,·
COc1ccc(Cl)cc1NC(=O)NCCc1c(C)nn(C)c1C,·,·,·,-2%,·,·
Cc1cc(/C=N/NC(N)=O)c(C)n1-c1ccc(F)cc1,0%,4%,-28%,-10%,-1%,-1%
Cc1ccc2oc(-c3ccc(C)c(NC(=O)c4ccc(N5CCC(C)CC5)c([N+](=O)[O-])c4)c3)nc2c1,·,·,0%,?,·,·
C/C(=N/N=C/c1ccccc1O)c1ccccc1O,25%,6.5µM*,·,1.1µM*,·,?
COc1ccc(-c2noc(CC(=O)Nc3ccc(F)cc3F)n2)cc1,·,·,·,-2%,·,·
CCS(=O)(=O)N1CCC(c2nc(-c3ccc(C)cc3)no2)CC1,?,10%,-26%,15µM*,2%,?
Cc1nc(-c2ccc(S(=O)(=O)Nc3ccc(OC(F)(F)F)cc3)cc2)co1,·,·,·,-6%,·,·
COc1ccccc1CNS(=O)(=O)c1c(C)nc2sc(C)cn2c1=O,·,·,·,-3%,·,·
O=C(NCc1cc([N+](=O)[O-])ccc1O)c1cccnc1Sc1ccccc1Cl,-5%,-8%,·,15µM*,·,-5%
COc1ccc(-c2noc(N3CCC(C(=O)Nc4ccc(C)c(F)c4)CC3)n2)cc1OC,·,·,-6%,7%,·,·
CN(C)S(=O)(=O)c1cccc(C(=O)OCC(=O)Nc2ccc3c(c2)OCCO3)c1,-3%,4%,·,?,·,-3%
